# Measurements published in PubChem BioAssay.
# Some of the results follow. The source made the active and inactive calls. Unless noted, no stated cut-off is given here; in the data, active means activity above about 50%; inactive means the rest.
# Experiments:
# [1] = inhibitors of PAF-induced NFkB signaling in CF airway cells, dose response, cell-based, uHTS hits, panel, cytotoxicity readout (AID 624344); conditions: CF bronchial epithelial cells, PAF-induced NFkB reporter inhibition, with PAF, run 1; at 79 µM (top of the series) unless noted
# [2] = as above; conditions: CF bronchial epithelial cells, PAF-induced NFkB reporter inhibition, with PAF, run 2; at 79 µM (top of the series) unless noted
# Cytotoxicity = test: as above; conditions: CF bronchial epithelial cells; run 1, at 19.8 µM (top of the series)
# [3] = target: Tumor necrosis factor receptor superfamily member 10B (Homo sapiens) (UniProt O14763); test: TRAIL sensitizers in caspase-8 expressing neuroblastoma cells, dose response, NB7 cells plus caspase-8, luminescence, panel (AID 652002); conditions: NB7 neuroblastoma +caspase-8, TRAIL sensitization, luminescence viability, NB7+Caspase-8, with TRAIL, run 1; at 12.5 µM (top of the series)
# [4] = target: Tumor necrosis factor receptor superfamily member 10B (Homo sapiens) (UniProt O14763); test: as above; conditions: NB7 neuroblastoma +caspase-8, TRAIL sensitization, luminescence viability, NB7+Caspase-8, with TRAIL, run 2; at 12.5 µM (top of the series)
# [5] = as above; conditions: NB7 neuroblastoma +caspase-8, no TRAIL, compound-alone cytotoxicity counter-screen, luminescence viability, NB7+Caspase-8, run 1; at 12.5 µM (top of the series) unless noted
# [6] = as above; conditions: NB7 neuroblastoma +caspase-8, no TRAIL, compound-alone cytotoxicity counter-screen, luminescence viability, NB7+Caspase-8, run 2; at 12.5 µM (top of the series) unless noted
# [7] = target: Tumor necrosis factor receptor superfamily member 10B (Homo sapiens) (UniProt O14763); test: caspase-8 TRAIL sensitization, hit retest, confirmation, cell-based, NB7+caspase-8, with/without TRAIL, luminescence panel (AID 651596); conditions: NB7 neuroblastoma + caspase-8, TRAIL sensitization, luminescence viability, with TRAIL, mean of runs, at 10 µM, stronger effect = higher value
# [8] = as above; conditions: NB7 neuroblastoma + caspase-8, without TRAIL, luminescence viability, without TRAIL, mean of runs, at 10 µM
# [9] = HIF-2a reporter inhibitor retest, confirmation, luminescence, 786-0 RCC cells (AID 651580;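 active means mean inhibition across four replicates of at least 40 percent at the single tested concentration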); conditions: HIF-2a luciferase reporter luminescence, overnight, at 18.8 µM, stronger effect = higher value
# [10] = HIF-1a luciferase reporter signal reduction – MiaPaCa-2 cells, single concentration, counter-screen for HIF-2a inhibitor project, confirmation (AID 651589;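 active means mean inhibition of the reporter signal across four replicates at the single tested dose of 50% or more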); conditions: MiaPaCa-2 HIF-1a luciferase reporter, desferoxamine, overnight; at 18.8 µM; stronger effect = higher value
# Sequence of Tumor necrosis factor receptor superfamily member 10B (Homo sapiens) (O14763 whole entry, looked up): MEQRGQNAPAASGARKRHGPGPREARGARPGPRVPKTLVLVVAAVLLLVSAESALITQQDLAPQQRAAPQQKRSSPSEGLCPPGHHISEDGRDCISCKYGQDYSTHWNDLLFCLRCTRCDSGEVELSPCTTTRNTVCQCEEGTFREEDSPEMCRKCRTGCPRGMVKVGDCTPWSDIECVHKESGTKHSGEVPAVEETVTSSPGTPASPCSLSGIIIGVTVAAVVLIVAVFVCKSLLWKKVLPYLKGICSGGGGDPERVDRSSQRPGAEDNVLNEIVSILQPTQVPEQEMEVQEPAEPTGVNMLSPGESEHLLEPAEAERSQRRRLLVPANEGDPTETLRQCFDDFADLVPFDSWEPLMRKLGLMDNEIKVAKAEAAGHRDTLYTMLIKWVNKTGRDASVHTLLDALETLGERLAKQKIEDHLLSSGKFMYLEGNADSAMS
compound,measurement,setting,value
COc1cccc2c(SCC(=O)N/N=C/c3ccccc3)cc(C)nc12,inhibition,[1],104%
same,inhibition,[2],106%
CCCCCCc1cc2cc(C(=O)Nc3ccccc3OC)c(=O)oc2cc1O,inhibition,[1],2.45%
same,inhibition,[2],66.2%
CC1(C)CC(=O)C(C2C3=C(CC(C)(C)CC3=O)Oc3c(Br)cc(Br)cc32)=C(O)C1 (stereo not drawn),inhibition,[1],104%
same,inhibition,[2],111%
O=[N+]([O-])C1C(c2ccccc2)C12c1ccccc1-c1ccccc12 (stereo not drawn),inhibition,[1],99.1%
same,inhibition,[2],106%
COc1ccc(-c2cc(=O)oc3cc(OC(=O)C4CCCCC4)c(Cl)cc23)cc1,inhibition,[1],117%
same,inhibition,[2],102%
Cc1nn(-c2cccc(Cl)c2)c2nc(C(F)(F)F)[nH]c(=O)c12,inhibition,[1],96%
same,inhibition,[2],79.8%
COc1ccc(/C=C/C(=O)c2cc(F)ccc2OC(=O)c2ccccc2C)cc1OC,inhibition,[1],4.66%
same,inhibition,[2],90.3%
Cc1cc(C)c(O)c(CN(C)Cc2cc(Cl)cc(Cl)c2O)c1,inhibition,Cytotoxicity,12%
O=Nc1ccc(NO)c2ccccc12,"activity, % sensitization",[3],19%
same,"activity, % sensitization",[4],40.7%
same,"activity, % sensitization",[5],39.7%
same,"activity, % sensitization",[6],31.2%
CCOC(=O)c1sc(NC(=O)c2cccc(S(=O)(=O)N3CCc4ccccc43)c2)c(C#N)c1C,"activity, % sensitization",[3],29.7%
same,"activity, % sensitization",[4],-18%
same,"activity, % sensitization",[5],1.22%
same,"activity, % sensitization",[6],-10%
CC(=O)c1c(C)[nH]c(C(=O)Nc2ccc(C)cn2)c1C,activity,[7],75.9%
same,activity,[8],77.6%
CCc1ccc(-c2ccc(SCC(=O)NCC3CCCO3)nn2)cc1 (stereo not drawn),activity,[7],52.9%
same,activity,[8],62.2%
CCOc1ccc(/C=C2\CCc3ccccc3C2=O)cc1,activity,[7],83.2%
same,activity,[8],79.2%
CCOc1cccc2sc(N(CCCN(C)C)C(=O)c3ccc(S(=O)(=O)N4CCc5ccccc5C4)cc3)nc12,activity,[7],55.9%
same,activity,[8],73.7%
Cc1nc(SCCC(=O)O)c2cc(-c3ccccc3)sc2n1,activity,[7],59%
COCC(C)n1c(C)cc(C(=O)COc2ccc(C)nc2[N+](=O)[O-])c1C (stereo not drawn),inhibition,[9],55% (active)
same,inhibition,[10],41.4% (inactive)
Cc1occc1C(=O)O/N=C(\N)c1ccccc1,activity,[7],89.7%
same,activity,[8],92.8%
Cc1ccc(C)c(NC(=S)NC(NC(=O)Cc2cccc3ccccc23)C(Cl)(Cl)Cl)c1 (stereo not drawn),activity,[7],82.6%
same,activity,[8],87.8%
C/C(=N\NC(=O)c1ccc(O)cc1)c1cccc(NC(=O)c2ccc(Cl)cc2)c1,activity,[7],74.3%
same,activity,[8],77.2%
CC(/C=N/NC(=O)c1cccs1)=C\c1ccccc1,activity,[7],61.9%
CN(C)CCNC(=O)c1cccc(-c2cnc3c(NC=O)cc(-c4cccc(C(F)(F)F)c4)cn23)c1,inhibition,[9],8.84% (inactive)
same,inhibition,[10],106% (active)
same,activity,[7],46.6%
same,activity,[8],90.8%
O=C(COc1ccc(/C=N/NC(=O)c2cc3ccccc3o2)cc1Br)Nc1ccccc1,activity,[7],93%
same,activity,[8],96.8%
CC(C)C[C@H]1CNC(=S)N1C[C@H]1CCCN1C[C@H](Cc1ccccc1)N1C[C@H](Cc2ccc(O)cc2)N(CC2CCCCC2)C1=S,activity,[7],-0.175%
same,activity,[8],-1.23%
O=C(NNC(=O)c1cc(OCC(F)(F)F)ccc1OCC(F)(F)F)c1cccc(C(F)(F)F)c1,activity,[7],50.6%
same,activity,[8],44.2%
CN(C)c1cccc(/C=C(\C#N)c2ccccc2)c1,activity,[7],28.8%
same,activity,[8],40.8%
CCOC(=O)c1cccc(NC(=O)/C=C/c2ccc3c(c2)OCO3)c1,activity,[7],78.9%
same,activity,[8],78.7%
O=C(CN1C(=O)c2ccccc2S1(=O)=O)c1ccc(Cl)cc1Cl,activity,[7],64.3%
Cc1cccc(NC(=S)NNC(=O)c2ccc3c(c2)OCO3)c1,activity,[7],39.1%
same,activity,[8],49.8%
Cc1cc(-c2n[nH]c(=S)n2/N=C/C(Br)=C/c2ccccc2)n[nH]1,inhibition,[9],22.8% (inactive)
same,inhibition,[10],105% (active)
CCCc1[nH]nc2c1C(C1CC=CCC1)C(C#N)=C(N)O2 (stereo not drawn),inhibition,[9],8.58% (inactive)
same,inhibition,[10],39.6% (inactive)
COc1cc2c(cc1O)C(SC)=NC(C)(C)C2,inhibition,[9],2.51% (inactive)
same,inhibition,[10],66.5% (active)
COc1ccccc1/C=C/C1(C(=O)NC2CCCC2)CC(=O)N1c1ccc(C)cc1 (stereo not drawn),activity,[7],90.2%
same,activity,[8],88.8%
Cc1c(CCC(=O)O)c(=O)oc2cc3occ(-c4ccccc4)c3cc12,inhibition,[9],68.1% (active)
same,inhibition,[10],50.7% (active)
O=C1c2ccccc2NC(c2ccc3c(c2)OCCO3)N1c1ccc2c(c1)OCCO2 (stereo not drawn),activity,[7],44.2%
same,activity,[8],51.8%
Cc1nnnn1/C(=C\c1ccccc1)C(=O)OCC(=O)N1CC2(C)CC1CC(C)(C)C2 (stereo not drawn),inhibition,[9],62% (active)
same,inhibition,[10],67.3% (active)
COc1ccc(-c2ccc3sc4ccccc4c(=O)c3c2)cn1,activity,[7],63.2%
same,activity,[8],61.5%
CCC(C)(C)c1ccc(Oc2ccc(NC(=O)COC(=O)C3=COCCO3)cc2)cc1,inhibition,[9],97.8% (active)
same,inhibition,[10],92.9% (active)
O=C(CCl)N1CCCC1c1ccc2c(c1)OCCO2 (stereo not drawn),activity,[7],95.6%
same,activity,[8],97.8%
COc1ccc(CC(N)c2csc(NC(=O)Nc3ccc(C(C)C)cc3)n2)cc1 (stereo not drawn),inhibition,[9],3.55% (inactive)
same,inhibition,[10],101% (active)
same,activity,[7],82.5%
same,activity,[8],97.2%
CCCSC(=S)NC1CCS(=O)(=O)C1 (stereo not drawn),inhibition,[9],14.6% (inactive)
same,inhibition,[10],68.5% (active)
O=C(CCl)N(Cc1cccc([N+](=O)[O-])c1)c1cccc(Cl)c1,inhibition,[9],62.8% (active)
same,inhibition,[10],107% (active)
same,activity,[7],99.1%
same,activity,[8],99.6%
